Compounds with a hit are over-represented: about 7.5% of the library has one in this group of screens.
FLuc counter – qHTS profiling assay for firefly luciferase inhibitor/activator using purifed enzyme and Km concentrations of substrates (counterscreen for miR-21 project). Luciferin 4-monooxygenase (Photinus pyralis), P08659. purified FLuc, Km substrates, luminescence inhibition. Potency, µM (highest dose often 57.5 µM), hits mostly inhibitors. hit rate 6.9% among 360,000; note: nearly all actives have a fitted effect of over 55% in size
Target sequence (P08659 whole entry, looked up): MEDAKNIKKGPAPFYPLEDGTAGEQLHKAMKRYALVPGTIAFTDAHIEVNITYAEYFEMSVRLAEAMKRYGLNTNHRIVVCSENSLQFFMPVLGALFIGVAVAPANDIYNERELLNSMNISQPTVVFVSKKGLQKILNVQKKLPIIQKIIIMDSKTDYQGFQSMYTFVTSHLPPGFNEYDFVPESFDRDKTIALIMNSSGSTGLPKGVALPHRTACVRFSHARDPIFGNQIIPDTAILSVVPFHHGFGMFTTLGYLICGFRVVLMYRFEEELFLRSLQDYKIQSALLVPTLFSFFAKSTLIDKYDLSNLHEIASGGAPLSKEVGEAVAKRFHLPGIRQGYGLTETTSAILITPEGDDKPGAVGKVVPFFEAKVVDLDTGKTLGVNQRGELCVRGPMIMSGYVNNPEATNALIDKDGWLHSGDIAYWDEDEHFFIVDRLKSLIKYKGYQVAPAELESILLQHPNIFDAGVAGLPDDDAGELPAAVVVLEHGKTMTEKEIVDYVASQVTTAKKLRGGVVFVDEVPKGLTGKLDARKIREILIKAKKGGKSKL
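Biochemical qHTS of compounds, final roughly 60 µM downward over six points, against 10 nM purified firefly luciferase using Km concentrations of substrates (10 uM D-luciferin, 10 uM ATP) in Tris acetate pH 7.5 buffer; luminescence output.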
Luc counter – Counterscreen for Luciferase (Kinase-Glo TM) Inhibition | AID 1379, 2008 | Kinase-Glo luciferase, ATP luminescence, 8 min | Potency, µM (titrated, usually from 38.3 µM), actives largely listed as inhibitors | Luciferin 4-monooxygenase (Photuris pensylvanica), Q27757 | hit rate 0.28% among 200,000; note: nearly all actives have a fitted effect of over 60% in size
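Compounds were added to a substrate mix at pH 7.2 (50 mM imidazole, 10 uM ATP, within the enzyme's linear range), followed by Kinase-Glo detection reagent; luminescence was measured after 8 minutes at ambient temperature.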
SMN2 splice up – qHTS Assay for Enhancers of SMN2 Splice Variant Expression; HEK293 SMN2-luciferase splicing reporter, luminescence, 30-36 h; Potency, µM (doses to about 46.1 µM), most hits filed as activators; hit rate 2.8% among 210,000; AID 1458, 2008; note: nearly all actives have a fitted effect of over 55% in size
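qHTS luciferase splicing reporter: luminescence rises when SMN2 exon 7 is included in transfected HEK293 cells. Compound exposure lasted 30-36 h at 37C, with 4.5 mM final sodium butyrate as control, followed by a ONE-Glo read.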
Rab9 prom act – qHTS Assay for Rab9 Promoter Activators | Huh7 Rab9 promoter-luciferase reporter, luminescence, 24 h | Potency, µM (doses to about 9.22 µM), actives largely listed as activators | hit rate 2.8% among 320,000 | AID 485297, 2010; note: nearly all actives have a fitted effect of over 60% in size
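Huh7 cells stably carrying Rab9 promoter–luciferase reporter, plated 1500 cells/well, compound added after 2 h and incubated 24 h at 37 °C; luciferase luminescence then read after 10 min with detection reagent.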
NPC1 prom act – qHTS Assay for NPC1 Promoter Activators; Potency, µM (titrated, usually from 9.22 µM), actives largely listed as activators; hit rate 2.4% among 320,000; AID 485313, 2010; Huh7 NPC1 promoter luciferase reporter, 24 h; note: nearly all actives have a fitted effect of over 60% in size
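Cells: Huh7 expressing luciferase under the NPC1 promoter, 1500/well. Seeded 2 h, compound added, incubated 24 h at 37 °C. Luciferase reagent, 10 min ambient, then luminescence.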
ELG1 genotoxic – qHTS screen for small molecules that induce genotoxicity in human embryonic kidney (HEK293T) cells expressing luciferase-tagged ELG1. HEK293T ELG1-luciferase reporter, luminescence, 16 h. Potency, µM (series often up to 46 µM), actives largely listed as activators. hit rate 1.3% among 330,000. AID 504466, 2011; note: nearly all actives have a fitted effect of over 60% in size
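ELG1-luciferase HEK293T cells, 2,000/well; compound pinned in; 16 hr, 37 °C, 5% CO2; ONE-Glo, 30 min RT; luminescence on CCD imager.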
Hits are given with their value; . = inactive; ? = inconclusive; / = not tested or not shown; [ ] = another dose, or the depositor's remark. Calls come from the whole dose curve; as a rule, active = well fitted curve in the direction sought with a large enough effect; inconclusive = small, poorly fitted or top-dose-only effect, or another doubt; inactive = no such curve, though single readings can be large; an effect the other way counts as inactive or inconclusive.

SMILES | FLuc counter | Luc counter | SMN2 splice up | Rab9 prom act | NPC1 prom act | ELG1 genotoxic
COc1ccccc1C(=O)NCc1ccc2c(c1)CCN2C(=O)c1cccc(C)c1 | . | / | / | / | / | /
O=C(Cc1ccccc1)Nc1c(C(=O)Nc2ccccc2F)oc2ccccc12 | . | / | . | / | / | /
Oc1ccc2ccccc2c1CNc1ccc(Br)cn1 | 24µM | / | / | . | . | .
O=C(OCCCCOC(=O)c1ccccc1)c1ccccc1 | . | / | / | . | . | .
Cc1ccc2oc(=O)c3cc(C(=O)Nc4ccccc4C(N)=O)sc3c2c1 | . | / | . | / | / | /
O=C(CCl)N=c1sccn1Cc1ccccc1Cl | . | / | / | . | . | .
COc1ccc(-c2cc3ccc(O)c(CN4CCCC4)c3oc2=O)cc1OC | 15µM | / | / | / | / | /
CCOC(=O)N1CCN(C(=O)CNC(=O)c2nn(-c3ccc(OC)cc3OC)c(=O)c3ccccc23)CC1 | 3.8µM | / | / | . | . | ?
O=C(c1cc2cc(Cl)ccc2[nH]1)N1CCN(Cc2ccc3c(c2)OCO3)CC1 | . | / | / | . | . | .
O=C(Cc1cccc2ccccc12)NC(=S)Nc1cccc(C(=O)O)c1 | ? | . | . | . | . | .
CCCN1CCN(C(=S)Nc2ccc(SC(F)F)cc2)CC1 | 13.5µM | . | . | . | . | .
Brc1ccc(-n2cnc(-c3ccccc3)c2)cc1 | 0.953µM | / | / | 0.562µM | 1.41µM | ?
Cc1cc(C)c(-c2nc3ccccc3s2)[nH]1 | 4.78µM | / | / | . | . | ?
CN(C)c1ccc(-c2nnc(SCC3CCCO3)n2C)cc1 (stereo not given) | ? | . | / | 3.2µM | ? | ?
Cc1c(C(=O)NCC(C)C)sc2nc(-c3ccc(F)cc3)cn12 | . | . | . | 2µM | ? | ?
CC(=O)c1sc(N/N=C\c2ccc(N(C)C)cc2)nc1C | 1.3µM | / | / | 2.5µM | 1.3µM | 4.6µM
CCOc1ccc(S(=O)(=O)Nc2nc3ccccc3nc2Nc2ccc(OC)cc2)cc1 | 13µM | / | . | / | / | /
Cc1cccc(NC(=O)c2cnc3scc(C)n3c2=O)c1 | 8.5µM | . | 13µM | 3.2µM | 3.2µM | .
Cc1cc(C)n(-c2nc3c(c(=O)[nH]c(=O)n3C)n2CCc2ccccc2)n1 | . | . | 14.1µM | . | . | .
C[C@H]1OC(OC2C(O)[C@@H](O)C(OC3C(O)[C@@H](O)C(O)O[C@@H]3CO)O[C@@H]2CO)[C@H](O)C(O)C1N[C@H]1C=C(CO)[C@@H](O)[C@H](O)C1O (stereo not given in full) | / | . | / | / | / | /
CCOC(=O)C1CCN(Cc2ccc(OCc3ccccc3)cc2)CC1 | . | / | / | . | . | .
O=C(NCCc1cccs1)c1ccc(CS(=O)Cc2ccc(Cl)cc2)o1 (stereo not given) | . | / | / | . | . | .
O=C(O)c1cccc(C(=O)Nc2cccc(NC(=O)C3CCCO3)c2)c1 (stereo not given) | 2.1µM | . | / | . | . | .
COc1cccc(/C=N/NC(=O)CCc2ccccc2)c1 | 11µM | . | . | . | . | .
C=CCNC(=O)c1ccc(S(=O)(=O)CC)c(Cl)c1Cl | . | . | . | . | . | .
SMILES | FLuc counter | Luc counter | SMN2 splice up | Rab9 prom act | NPC1 prom act | ELG1 genotoxic
Oc1c(C(Nc2nc3ccccc3s2)c2ccco2)ccc2cccnc12 (stereo not given) | 15µM | . | . | . | . | 18µM
CCOc1ccc(/C=C(\C#N)C(=O)Nc2ccccn2)cc1 | 3.4µM | / | / | . | . | .
COc1ccc(/C=N/NC(=O)c2cc3c(OC)ccc(OC)c3[nH]2)cc1O | 11µM | / | / | . | . | .
COc1ccc(CCNC(=O)CCc2c(C)nc3nc(C)nn3c2C)cc1OC | . | / | . | / | / | /
COc1ccc(N=Cc2[nH]c3ccccc3c2O)cc1 | 2.13µM | . | ? | ? | . | .
O=C(Nc1ccccc1O)c1ccc(NC(=O)C2CC2)cc1 | 12µM | / | / | 2.8µM | 3.5µM | 21µM
CCCn1c(-c2ccc(S(=O)(=O)N3CCOCC3)cc2)csc1=Nc1ccc(OCC)cc1 | . | / | . | / | / | /
CN(C)S(=O)(=O)c1ccc(C(=O)Nc2ccc3ncccc3c2)cc1 | 15µM | / | / | . | . | ?
CCN(CC)c1ccc(/C=C2\C(=O)c3ccc(C(=O)O)cc3C2=O)cc1 | 0.379µM | . | . | . | . | ?
Cc1csc2ncc(C(=O)Nc3ccc4c(c3)OCCO4)c(=O)n12 | ? | . | 4.5µM | 2.2µM | ? | 2.3µM
Clc1ccc(-c2noc(COc3ccccc3)n2)cc1 | 13µM | . | . | . | . | .
Cc1c(Cl)cccc1NC(=O)CC(c1cccs1)N1Cc2ccccc2C1=O (stereo not given) | . | / | / | / | / | /
CCN1CCN(C(c2ccc(F)cc2)c2c(O)cc(C)n(CCOC)c2=O)CC1 (stereo not given) | . | / | / | / | / | /
CCc1ccc(NC(=O)CCc2c(C)nn(-c3ccc(N4CCCCC4)nn3)c2C)cc1 | 12µM | / | / | ? | ? | .
CCCCNc1c(-c2ccc(SC(C)CC)cc2)nc2ccccn12 (stereo not given) | 1.3µM | / | / | 3.5µM | 3.5µM | .
O=C(Nc1ccc(N2CCOCC2)cc1)c1cnsn1 | 0.953µM | . | 2.82µM | ? | ? | 0.164µM
CCC(=O)N1CCc2cc(S(=O)(=O)NCCC(=O)Nc3ccc(OC)c(Cl)c3)ccc21 | . | / | . | / | / | /
CCOC(=O)c1c(C)nc(-c2ccccc2)nc1N | .[2.3 µM] | . | / | ? | . | 18µM
CCOc1ccc(NC(=O)NC(CC)Cn2nnc3ccccc3c2=O)cc1 (stereo not given) | . | / | ? | / | / | /
O=C(c1ccccc1)c1ccc(O)cc1O | ? | / | / | . | . | .
Cc1cccc(C(=O)Nc2nc3c(s2)CCCC3)c1 | 1.3µM | / | / | / | / | /
O=C1C[C@H](NC(=O)OCc2ccccc2)CO1 | . | / | / | . | . | .
CC1=C(C(=O)Nc2ccccc2)C(c2cccs2)n2nc(SCc3ccccc3)nc2N1 (stereo not given) | . | / | . | / | / | /
Cc1ccc(N(C(=O)c2snc(C(N)=O)c2N)C(C(=O)NC2CCCC2)c2ccncc2)cc1 (stereo not given) | . | / | / | . | . | .
Cc1ccc(CNC(=O)C2(CC(C)C)C=CCN2C(=O)c2ccccc2)o1 (stereo not given) | / | . | . | / | / | /
SMILES | FLuc counter | Luc counter | SMN2 splice up | Rab9 prom act | NPC1 prom act | ELG1 genotoxic
CCOC(=O)c1ccc(NC(=O)NCCc2cnc[nH]2)cc1 | ? | / | / | . | . | .
NS(=O)(=O)c1ccc(CCNC(=O)c2ccc3c(c2)OCO3)cc1 | . | / | / | . | . | .
Cc1ccc(Sc2ccc(N3CCC(C(=O)Nc4ccc(Cl)cc4)CC3)nn2)cc1 | . | / | . | / | / | /
COC(=O)c1oc2nc(C)cc(C)c2c1N | .[2.3 µM] | . | . | . | . | .
O=C(Cc1ccc(Cl)cc1)Nc1ncc([N+](=O)[O-])s1 | 15µM | . | . | 1.4µM | . | .
Cc1ccc(-c2ccc(SCC(=O)N3CCCc4ccccc43)nn2)cc1 | 8.49µM | . | . | . | . | .
Cc1ccccc1-c1noc(N)c1C#N | . | . | . | . | . | .
CCc1ccc(C2=NN(S(C)(=O)=O)C(c3cccs3)C2)cc1 (stereo not given) | 2.4µM | 13µM | 10µM | 1.6µM | 1µM | 3.3µM
CCn1c(COc2ccccc2OC)nc2ccccc21 | 17µM | / | / | . | . | .
Cc1cccc(-c2nc(C#N)c(N3CCCCC3)o2)c1 | 13µM | / | / | ? | ? | ?
